In ChEMBL document CHEMBL3988442, “University of Dundee, Small-Polar-MMV Screening Library” (2021):
For part of these data: Results with a measured potency or affinity are listed apart.

Biological target: T1, Ubiquitin-activating enzyme e1, putative (Leishmania donovani (strain BPK282A1)) (UniProt E9BSI1)
T1 sequence (whole entry): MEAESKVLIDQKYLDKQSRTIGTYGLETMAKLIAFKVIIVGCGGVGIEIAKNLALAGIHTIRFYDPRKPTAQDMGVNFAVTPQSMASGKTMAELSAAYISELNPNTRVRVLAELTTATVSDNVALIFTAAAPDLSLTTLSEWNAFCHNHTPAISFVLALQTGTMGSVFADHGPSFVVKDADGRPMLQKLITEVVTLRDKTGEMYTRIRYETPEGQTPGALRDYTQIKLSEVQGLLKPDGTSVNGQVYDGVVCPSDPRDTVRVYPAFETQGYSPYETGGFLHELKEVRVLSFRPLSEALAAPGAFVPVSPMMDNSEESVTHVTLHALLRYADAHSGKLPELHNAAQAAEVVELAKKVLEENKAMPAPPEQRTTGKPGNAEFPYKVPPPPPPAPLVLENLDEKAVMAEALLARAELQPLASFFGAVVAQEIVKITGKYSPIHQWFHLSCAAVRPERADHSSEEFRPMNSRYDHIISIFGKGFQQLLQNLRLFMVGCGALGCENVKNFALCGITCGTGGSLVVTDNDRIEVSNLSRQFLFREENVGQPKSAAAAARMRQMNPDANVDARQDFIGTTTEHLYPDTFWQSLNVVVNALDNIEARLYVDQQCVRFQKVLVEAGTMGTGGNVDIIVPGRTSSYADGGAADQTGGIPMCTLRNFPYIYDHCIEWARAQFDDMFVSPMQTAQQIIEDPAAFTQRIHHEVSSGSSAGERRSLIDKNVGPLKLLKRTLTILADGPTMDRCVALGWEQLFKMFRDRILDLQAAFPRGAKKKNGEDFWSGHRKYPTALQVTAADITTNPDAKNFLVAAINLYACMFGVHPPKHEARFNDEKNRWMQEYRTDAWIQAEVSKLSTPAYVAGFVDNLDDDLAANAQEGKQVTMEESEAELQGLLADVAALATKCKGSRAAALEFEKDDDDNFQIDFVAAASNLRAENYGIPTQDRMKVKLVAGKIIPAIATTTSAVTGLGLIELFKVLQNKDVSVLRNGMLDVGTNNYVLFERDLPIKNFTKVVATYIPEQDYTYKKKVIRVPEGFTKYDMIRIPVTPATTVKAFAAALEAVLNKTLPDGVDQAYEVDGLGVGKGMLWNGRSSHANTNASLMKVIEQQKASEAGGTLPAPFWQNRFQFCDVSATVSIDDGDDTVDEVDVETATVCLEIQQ
Assay: Leishmania donovani Ubiquitin Activating Enzyme (LdE1)
Type: functional
Design: scale not given: direction of the effect not stated beside the values
Settings: 30 µM

Structure (SMILES) | Percent Effect
CN(Cc1nc(-c2ccco2)no1)C1CCCN(c2cccnn2)C1 (stereo not given) | 20.2%
CC(C)(O)CN1CCN(C(=O)c2sccc2C2CC2)CC1 | 6.33%
COc1ccccc1NC(=O)NCC(O)(c1ccccc1)C1CC1 (stereo not given) | 11%
O=C(c1cccnc1)N1CCCC2(CCN(c3ccsc3)C2=O)C1 (stereo not given) | 10.4%
CC(O)CN1CCN(Cc2csc(-c3ncccn3)n2)CC1 (stereo not given) | 7.89%
O=C(c1ccc(O)c(Cl)c1)N1CCC(c2n[nH]c(C3CC3)n2)CC1 | 3.8%
Cn1cnc(S(=O)(=O)NCCCN2CCCCCC2)c1Cl | 8.11%
CCOC(=O)CCNC(=O)N1CCN(c2nc3ccccc3n2C)CC1 | 10.4%
CC(=O)N1CCCCC1c1nc(N)ncc1-c1ccccc1 (stereo not given) | 13.3%
Cc1nn(C)c(C)c1-c1cncc(C2CCN(S(C)(=O)=O)CC2)n1 | -2.67%
Cc1nn(C)c(N2CCOCC2)c1CNCc1ccnc(N(C)C)c1 | 10.4%
O=C(C1CCC1)N1CCN(Cc2ccsc2)[C@H]2CS(=O)(=O)C[C@H]21 | 2.6%
CSC(C)C(=O)N1CCCN(Cc2cscn2)CC1 (stereo not given) | 18.4%
CN(Cc1cccc(F)c1)C1CCN(CCc2ccccn2)CC1 | 21.6%
CNC(=O)[C@H]1CCS(=O)(=O)[C@@H]2CN(Cc3ccc(OC)cc3)C[C@H]12 | 2.7%
O=C(NCC1CC1)[C@@H]1CCO[C@@H]2CCN(Cc3ccco3)C[C@H]21 | -2.67%
Cc1ccsc1C(=O)N1CC(C(=O)NCC2CC2)C2(CCOCC2)C1 (stereo not given) | 7.79%
CCN(c1ccc(C(=O)N2CCCC2)cc1)S(=O)(=O)CC | -1.39%
Cc1nc(CN2CCC3(CCCN(Cc4cnn(C)c4)C3)C2=O)cs1 (stereo not given) | 10.7%
CC(NC(=O)CNCCn1cccn1)c1ccc2c(c1)OCCO2 (stereo not given) | -7.79%

Biological target: AMP-activated protein kinase, AMPK (Homo sapiens) (UniProt P54646+O43741+P54619+Q9UGJ0+Q9Y478+Q13131+Q9UGI9)
Assay: AMP-dependent Kinase enzyme assay. An in vitro enzyme assay that detects ADP turnover that is directly proportional to AMPK activity. This uses naive AMPK that is activated during the assay with MK-8722
Type: functional
Design: scale not given: direction of the effect not stated beside the values
Settings: 30 µM

Structure (SMILES) | Percent Effect
CCN(CC1CN(CCc2ccccn2)CCO1)c1cccnn1 (stereo not given) | -5.23%
O=C(NCc1ccc(-n2cncn2)nc1)c1ccoc1 | -18.3%
Cc1ccsc1C(=O)N1CC(C(=O)N2CCOCC2)C2(CCOCC2)C1 (stereo not given) | 117%
Cn1ncc2c(=O)[nH]c(CN3CCCC3CC3CCCCC3)nc21 (stereo not given) | -3.55%
CCN1C[C@H]2CCN(C(C)=O)CC[C@H]2S1(=O)=O | -6.04%
COc1ccc(-c2nc(CN3CCOCS3(=O)=O)c(C)o2)cc1 | -8.87%
Cn1nc(C2CN(C(=O)c3cscn3)C2)c2nccnc21 | -2.02%
c1coc(CN2CCCC3(COCCN(Cc4c[nH]nn4)C3)C2)c1 (stereo not given) | 2.62%
COCCO[C@@H]1C[C@H]2CN(C(=O)c3cnccn3)CCN2C1 | -0.698%
CC(=O)N1CCC(C(=O)c2cc(C)cnc2N)CC1 | 3.67%
Cc1ccc(C(=O)N(C)Cc2cc(Br)cs2)c(=O)[nH]1 | 5.18%
Cc1nc(C)n(CC2CN(CCc3ccncc3)CCO2)n1 (stereo not given) | 1.35%
CN(CC(N)=O)S(=O)(=O)c1ccc(F)cc1Cl | 0.145%
CC(=O)NCC1CCN(CC2CCOc3ccccc3C2)CC1 (stereo not given) | -4.21%
Cc1nn(-c2ccccc2)nc1C(=O)N1CCCC1c1cnn(C)c1 (stereo not given) | -0.474%
CCC1=N[C@@]2(CC[C@@H]3CN(CC4CC4)C[C@@H]32)C(=O)N1C | 1.5%
Cc1cccc2c1OCCC2NCc1c(C)nn(C)c1N(C)C (stereo not given) | -5.71%
Cc1ccc(CN2C[C@@H]3COC[C@@H](NS(C)(=O)=O)[C@@H]3C2)o1 | -0.569%
CN(Cc1ccc(Cl)s1)C(=O)NCc1nnc2n1CCC2 | 2.58%
Cn1cnc(S(=O)(=O)N2CCN(Cc3ccco3)CC2)c1Cl | -1.11%

Structure (SMILES) | Percent Effect
CN(Cc1nc(-c2ccco2)no1)C1CCCN(c2cccnn2)C1 (stereo not given) | -5.85%
CC(C)(O)CN1CCN(C(=O)c2sccc2C2CC2)CC1 | 9.46%
COc1ccccc1NC(=O)NCC(O)(c1ccccc1)C1CC1 (stereo not given) | -22.1%
O=C(c1cccnc1)N1CCCC2(CCN(c3ccsc3)C2=O)C1 (stereo not given) | 15.5%
CC(O)CN1CCN(Cc2csc(-c3ncccn3)n2)CC1 (stereo not given) | -3.51%
O=C(c1ccc(O)c(Cl)c1)N1CCC(c2n[nH]c(C3CC3)n2)CC1 | -0.285%
Cn1cnc(S(=O)(=O)NCCCN2CCCCCC2)c1Cl | -5.51%
CCOC(=O)CCNC(=O)N1CCN(c2nc3ccccc3n2C)CC1 | 1.91%
CC(=O)N1CCCCC1c1nc(N)ncc1-c1ccccc1 (stereo not given) | 9.28%
Cc1nn(C)c(C)c1-c1cncc(C2CCN(S(C)(=O)=O)CC2)n1 | 22.7%
Cc1nn(C)c(N2CCOCC2)c1CNCc1ccnc(N(C)C)c1 | -5.9%
O=C(C1CCC1)N1CCN(Cc2ccsc2)[C@H]2CS(=O)(=O)C[C@H]21 | 1.04%
CSC(C)C(=O)N1CCCN(Cc2cscn2)CC1 (stereo not given) | 1.3%
CN(Cc1cccc(F)c1)C1CCN(CCc2ccccn2)CC1 | -5.03%
CNC(=O)[C@H]1CCS(=O)(=O)[C@@H]2CN(Cc3ccc(OC)cc3)C[C@H]12 | 3.94%
O=C(NCC1CC1)[C@@H]1CCO[C@@H]2CCN(Cc3ccco3)C[C@H]21 | 1.99%
Cc1ccsc1C(=O)N1CC(C(=O)NCC2CC2)C2(CCOCC2)C1 (stereo not given) | 87.3%
CCN(c1ccc(C(=O)N2CCCC2)cc1)S(=O)(=O)CC | 3.96%
Cc1nc(CN2CCC3(CCCN(Cc4cnn(C)c4)C3)C2=O)cs1 (stereo not given) | -6.96%
CC(NC(=O)CNCCn1cccn1)c1ccc2c(c1)OCCO2 (stereo not given) | 0.13%
